Measurements as given in PubChem BioAssay AID1159580 (chemical genetic matrix, 2015).
Screen size: about 5,500 compounds; about 2,000 (36%) were called active. About 18% were inconclusive and are not listed. Rule as the data show it: active = normalized growth mostly below about 0.91 (no sharp cut-off); inconclusive = no clear call, values can overlap the other calls; inactive = mostly above about 0.92. The list shows a part of the results.

Experiment: chemical genetic growth profiling, strain panel (AID 1159580);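 also: tested at 20 µM; growth read once vehicle control cultures reached saturation at 30 °C; 1 = growth at the plate median or of vehicle wells; lower values mean less growth of the strain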
Conditions: S. cerevisiae deletion strains, growth OD
[1] = locus YCL061C, strain MRC1, hits give low values
[2] = locus YHR030C, strain SLT2, hits give low values

Measured: normalized growth

CC(=O)Nc1ccc(S(=O)(=O)Nc2onc(C)c2C)cc1
inactive: locus YAL021C, strain ccr4, hits give low values 0.984 | locus YAL026C, strain drs2, hits give low values 0.976 | locus YAL030W, strain snc1, hits give low values 0.98 | locus YBL061C, strain skt5, hits give low values 0.969 | locus YBR009C, strain hhf1, hits give low values 0.959 | locus YBR023C, strain chs3, hits give low values 0.97 | locus YBR171W, strain sec66, hits give low values 0.965 | locus YBR231C, strain swc5, hits give low values 0.981 | locus YBR279W, strain paf1, hits give low values 0.968 | locus YCL011C, strain gbp2, hits give low values 0.973 | locus YCL016C, strain dcc1, hits give low values 0.969 | [1] 0.985 | locus YCL069W, strain vba3, hits give low values 0.972 | locus YCR088W, strain abp1, hits give low values 0.965 | locus YDL005C, strain med2, hits give low values 0.969 | locus YDL040C, strain nat1, hits give low values 0.969 | locus YDR001C, strain nth1, hits give low values 0.963 | locus YDR069C, strain doa4, hits give low values 0.962 | locus YDR137W, strain rgp1, hits give low values 0.959 | locus YDR159W, strain sac3, hits give low values 0.946 | locus YDR195W, strain ref2 0.948 | locus YDR297W, strain sur2, hits give low values 0.967 | locus YDR334W, strain swr1, hits give low values 0.975 | locus YDR335W, strain msn5, hits give low values 0.972 | locus YDR392W, strain spt3, hits give low values 0.929 | locus YEL003W, strain gim4, hits give low values 0.974 | locus YEL037C, strain rad23, hits give low values 0.971 | locus YEL061C, strain CIN8 (second series), hits give low values 0.956 | locus YER015W, strain faa2, hits give low values 0.986 | locus YER016W, strain bim1, hits give low values 0.96 | locus YER111C, strain swi4, hits give low values 0.975 | locus YER155C, strain BEM2 (second series), hits give low values 0.971 | locus YFR010W, strain ubp6, hits give low values 0.959 | locus YGL167C, strain pmr1, hits give low values 0.968 | locus YGL173C, strain kem1, hits give low values 0.969 | locus YGL227W, strain vid30, hits give low values 0.966 | locus YGL240W, strain doc1, hits give low values 0.981 | locus YGL253W, strain hxk2, hits give low values 0.994 | locus YHR013C, strain ard1, hits give low values 0.963 | locus YHR027C, strain rpn1, hits give low values 0.989 | [2] 0.975 | locus YHR079C, strain IRE1, hits give low values 0.968 | locus YHR142W, strain chs7, hits give low values 0.965 | locus YJL092W, strain hpr5, hits give low values 0.971 | locus YJL095W, strain BCK1 (second series), hits give low values 0.975 | locus YJL095W, strain BCK1, hits give low values 1 | locus YJL115W, strain asf1, hits give low values 0.964 | locus YJL129C, strain trk1, hits give low values 0.983 | locus YJL154C, strain vps35, hits give low values 0.965 | locus YJL164C, strain tpk1, hits give low values 0.982 | locus YJL166W, strain qcr8, hits give low values 0.983 | locus YJL187C, strain SWE1, hits give low values 0.97 | locus YJR066W, strain TOR1, hits give low values 0.908 | locus YKL160W, strain elf1, hits give low values 0.984 | locus YKR026C, strain gcn3, hits give low values 0.967 | locus YKR091W, strain srl3, hits give low values 0.977 | locus YLL001W, strain dnm1, hits give low values 0.951 | locus YLL026W, hits give low values 0.961 | locus YLL041C, strain sdh2, hits give low values 0.978 | locus YLR027C, strain aat2, hits give low values 0.973 | locus YLR113W, strain HOG1, hits give low values 0.975 | locus YLR221C, strain rsa3, hits give low values 0.987 | locus YLR258W, strain gsy2, hits give low values 0.971 | locus YLR262C, strain YPT6 (second series), hits give low values 0.98 | locus YLR320W, strain mms22, hits give low values 0.972 | locus YLR342W, strain FKS1, hits give low values 0.974 | locus YLR357W, strain rsc2, hits give low values 0.951 | locus YLR370C, strain arc18, hits give low values 0.957 | locus YLR384C, strain iki3, hits give low values 0.962 | locus YML120C, strain ndi1, hits give low values 0.988 | locus YMR058W, strain fet3, hits give low values 0.971 | locus YMR125W, strain sto1, hits give low values 0.937 | locus YMR129W, hits give low values 0.979 | locus YMR205C, strain PFK2, hits give low values 0.936 | locus YMR231W, strain pep5, hits give low values 0.969 | locus YNL071W, strain lat1, hits give low values 0.975 | locus YNL183C, strain NPR1, hits give low values 0.926 | locus YNL209W, strain ssb2, hits give low values 0.975 | locus YNL248C, strain rpa49, hits give low values 1.02 | locus YNL322C, strain KRE1 (second series), hits give low values 0.98 | locus YNR049C, strain mso1, hits give low values 0.969 | locus YOR001W, strain rrp6, hits give low values 0.985 | locus YOR070C, strain gyp1, hits give low values 0.977 | locus YOR080W, strain dia2, hits give low values 0.954 | locus YOR083W, strain WHI5, hits give low values 0.997 | locus YOR106W, strain vam3, hits give low values 0.996 | locus YOR231W, strain MKK1, hits give low values 0.989 | locus YOR265W, strain rbl2, hits give low values 0.973 | locus YOR270C, strain vph1, hits give low values 0.922 | locus YOR290C, strain snf2, hits give low values 0.964 | locus YPL051W, strain arl3, hits give low values 0.985 | locus YPL078C, strain atp4, hits give low values 0.981 | locus YPL106C, strain sse1, hits give low values 0.97 | locus YPL240C, strain hsp82, hits give low values 0.99 | locus YPL256C, strain CLN2, hits give low values 0.955

c1ccc(-c2nc(-c3cccs3)cs2)cc1
active: locus YAL013W, strain DEP1, hits give low values 0.916 | locus YBR229C, strain ROT2, hits give low values 0.877 | [1] 0.895 | locus YEL061C, strain CIN8, hits give low values 0.838 | locus YGR078C, strain PAC10, hits give low values 0.88 | [2] 0.166 | locus YHR087W, strain rtc3, hits give low values 0.744 | locus YJR075W, strain HOC1, hits give low values 0.707 | locus YLR039C, strain RIC1, hits give low values 0.273 | locus YLR058C, strain SHM2 (second series), hits give low values 0.859 | locus YLR085C, strain ARP6, hits give low values 0.408 | locus YLR262C, strain YPT6, hits give low values 0.274 | locus YML094W, strain GIM5, hits give low values 0.866 | locus YMR219W, strain ESC1, hits give low values 0.919 | locus YNL298W, strain CLA4 (second series), hits give low values 0.714 | locus YNL322C, strain KRE1, hits give low values 0.914 | locus YNR030W, strain Alg12, hits give low values 0.693 | locus YPL055C, strain LGE1, hits give low values 0.768 | locus YPL241C, strain CIN2, hits give low values 0.813 | locus YPR135W, strain CTF4, hits give low values 0.341
inactive: locus YDL101C, strain DUN1, hits give low values 0.988 | locus YDR150W, strain NUM1, hits give low values 0.939 | locus YJR043C, strain POL32, hits give low values 0.973 | locus YMR263W, strain SAP30, hits give low values 0.931 | locus YNL153C, strain GIM3, hits give low values 0.983
